We go through 38 compounds from PubChem BioAssay AID493194 (Broad Institute, 2011).

Structures are written as SMILES. Entries with a potency or affinity are not part of this list. Records with an inconclusive call do not appear. Values without a mark were called inactive.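 Rule for the calls: active = a valid curve of falling signal whose half-effect concentration is at most ten times the top tested dose; inconclusive = flat curve at 30 to 70% inhibition, or poor fit; inactive = signal rise, flat within 30%, or potency beyond limit.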

This assay deals with Scavenger receptor class B member 1 (Mus musculus) (UniProt Q61009). Briefly: mouse SR-BI DiI-HDL uptake blockers – ldlA[mSR-BI] cells, fluorescence, cherry pick, dose response (AID 493194).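 Note: CHO cells lacking LDL receptor and overexpressing mouse SR-BI; cellular uptake of fluorescently labeled HDL measured as cell fluorescence; 0% = median of neutral control wells and -100% = median of positive control wells.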 To be noted: CHO ldlA[mSR-BI] DiI-HDL uptake fluorescence, 3 h; series mostly up to 35 µM; activity change, negative = inhibition: at the top concentration.
Scavenger receptor class B member 1 (Mus musculus), sequence (Q61009 whole entry, looked up): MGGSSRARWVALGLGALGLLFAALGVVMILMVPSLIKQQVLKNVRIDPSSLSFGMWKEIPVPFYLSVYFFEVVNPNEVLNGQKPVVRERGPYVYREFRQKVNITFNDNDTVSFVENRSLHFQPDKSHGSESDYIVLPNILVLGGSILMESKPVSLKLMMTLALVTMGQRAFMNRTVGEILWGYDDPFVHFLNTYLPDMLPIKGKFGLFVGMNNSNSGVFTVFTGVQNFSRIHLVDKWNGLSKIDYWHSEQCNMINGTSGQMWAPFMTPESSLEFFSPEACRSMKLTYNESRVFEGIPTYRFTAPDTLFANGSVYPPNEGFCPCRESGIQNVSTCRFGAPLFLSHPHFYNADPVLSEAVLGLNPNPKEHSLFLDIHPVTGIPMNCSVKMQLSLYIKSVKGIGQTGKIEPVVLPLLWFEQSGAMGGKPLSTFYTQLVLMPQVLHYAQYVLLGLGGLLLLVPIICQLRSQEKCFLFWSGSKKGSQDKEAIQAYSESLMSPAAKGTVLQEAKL
On to `Cc1cc2oc(=O)cc(CN3CCN(C/C=C/c4ccccc4)CC3)c2cc1O`, for which the “activity change, negative = inhibition” value was 24.4%.

For the compound `COc1ccc(N2CC(C(=O)NCCc3ccc(Cl)cc3)CC2=O)c(OC)c1` (stereo not drawn), the “activity change, negative = inhibition” value was -7.36%.

Take `CCOC(=O)Nc1ccc2c(c1)N(C(=O)C(C)N1CCCC1)c1ccccc1CC2` (stereo not drawn): the “activity change, negative = inhibition” value is 25.8%.

As to `O=C(Nc1nc(-c2ccccn2)cs1)c1ccc(-c2ccccc2F)o1`, the “activity change, negative = inhibition” value is 10.7%.

In the case of `Cc1c(C(=O)Nc2cccc(Cl)c2)c2ccccn2c1CCc1ccncc1`, the “activity change, negative = inhibition” value is 1.1%.

Regarding `CCC(C(=O)NC1CCCC1)N(C(=O)Cn1nnc(-c2ccc(OC)c(OC)c2)n1)c1cccc(O)c1` (stereo not drawn), the “activity change, negative = inhibition” value was -29.5%.

Consider `CCCCC(=O)Nc1cccc(NC(=O)c2ccccc2Br)c1`, for which the “activity change, negative = inhibition” value is -29.1%.

With `Cc1ccc(OCc2cc(C(=O)N3CCCC(O)C3)no2)cn1` (stereo not drawn), the “activity change, negative = inhibition” value is 103%.

Take `COCC(C)N1CC(O)=C(c2nc(-c3ccc(Cl)cc3)cs2)C1=N` (stereo not drawn): the “activity change, negative = inhibition” value was -3.9%.

On to `COc1ccc(-c2nc(CN3CCN(c4ncnc5ccccc45)CC3)c(C)o2)c(OC)c1`, for which the “activity change, negative = inhibition” value is 0.707%.

`COc1ccc(C2/C=C\CN(S(=O)(=O)c3ccc4ccccc4c3)CC(=O)N2Cc2ccc(F)cc2)cc1` (stereo not drawn): the “activity change, negative = inhibition” value is 54.8%.

In the case of `COC(=O)c1ccc(C(=O)Nc2nc3cc(N)c(C)cc3s2)cc1`, the “activity change, negative = inhibition” value was -23.6%.

On to `COC(=O)C1C(=O)c2c([nH]c(C(=O)OC3CCCC3C)c2C)CC1C` (stereo not drawn), for which the “activity change, negative = inhibition” value is 10.7%.

Consider `CCC(=O)Nc1ccccc1-c1nnn(CC(=O)N2c3ccccc3CC2C)n1` (stereo not drawn), for which the “activity change, negative = inhibition” value was 3.68%.

With `COc1ccc(CCN2CC(C(=O)NCc3cc(C(C)C)no3)CCC2=O)cc1` (stereo not drawn), the “activity change, negative = inhibition” value is 6.57%.

Turning to `Cc1c(C(=O)N2CC3(CC(c4cccc(NC(=O)CC(c5ccccc5)c5ccccc5)c4)=NO3)C[C@@H]2C(N)=O)cc([N+](=O)[O-])cc1[N+](=O)[O-]` (stereo partly drawn), the “activity change, negative = inhibition” value was 59.2%.

For `Cn1c(-c2ccsc2)c(-c2cccs2)c2cc(-c3ccc4cc[nH]c4c3)ccc21`, the “activity change, negative = inhibition” value is -34.9%.

Turning to `CCCC(=O)Nc1ccc(Cl)c(NC(=O)c2ccc(Br)o2)c1`, the “activity change, negative = inhibition” value is -19.4%.

Consider `Cn1c(C(=O)N2CCC(C(=O)N3CCN(Cc4ccc5c(c4)OCO5)CC3)CC2)cc2sccc21`, for which the “activity change, negative = inhibition” value was -21.5%.

Take `CCOc1cc2c3c(c1)C1(C(=O)N3C(C)(C)CC2C)C(C#N)=C(N)N2C(=C1C#N)Nc1ccccc12` (stereo not drawn): the “activity change, negative = inhibition” value was 4.74%.

Regarding `COc1ccccc1CCc1nnc(CCC(=O)N(C)Cc2cccc3cnccc23)o1`, the “activity change, negative = inhibition” value is -20.7%.

As for `CN(C(=O)c1cc(-n2cnnc2)ccc1Cl)c1ccccc1`, the “activity change, negative = inhibition” value was 25.3%.

Consider `CCC(C)n1ncn(-c2ccc(N3CCN(c4ccc(OCC5COC(Cn6cncn6)(c6ccc(Cl)cc6Cl)O5)cc4)CC3)cc2)c1=O` (stereo not drawn), for which the “activity change, negative = inhibition” value is -26.7%.

In the case of `Cc1ccc(C(C(=O)NC(C)(C)C)N(Cc2cccs2)C(=O)c2ccc3c(c2)OCCO3)cc1` (stereo not drawn), the “activity change, negative = inhibition” value is 9.72%.

For `CN(C(=O)COC(=O)CCc1c[nH]c2ccccc12)c1ccccc1`, the “activity change, negative = inhibition” value is 66.7%.

`N#Cc1ccc(C(=O)N2CCC3CC2c2cc(-c4ccc(F)cc4)ccc23)cc1` (stereo not drawn): the “activity change, negative = inhibition” value is 4.03%.

Take `COc1ccccc1CNC(=O)C1CCN(C(=O)c2sccc2-n2cccc2)CC1`: the “activity change, negative = inhibition” value is -31.5%.

`CC(=O)NCCC1CCN(C(=O)c2cc(COc3ccc(C)nc3)on2)CC1`: the “activity change, negative = inhibition” value was 7.7%.

For `COCCOC(=O)c1[nH]c2c(c1C)C(=O)CC(c1ccco1)C2` (stereo not drawn), the “activity change, negative = inhibition” value is -33.1%.

For `COc1cccc2c1cc1c(=O)n(CC(=O)N3CCN(c4cccc(C)c4C)CC3)nc(C)n12`, the “activity change, negative = inhibition” value is 26.3%.

For `O=S(=O)(c1ccccc1)c1cnc(-c2ccccc2)nc1N1CCCCC1`, the “activity change, negative = inhibition” value was -21.5%.

Turning to `Cc1ccccc1C(=O)N1CCc2cc(-c3nc(NC(=O)Cc4ccc5c(c4)OCO5)sc3C)ccc21`, the “activity change, negative = inhibition” value was 2.62%.

Consider `Cc1cc(N2CCN(C(=O)c3ccco3)CC2)n2ncc(-c3ccccc3)c2n1`, for which the “activity change, negative = inhibition” value is 0.033%.

Turning to `Cc1nn(Cc2c(Cl)cccc2Cl)c(C)c1NC(=O)CCCn1nc([N+](=O)[O-])c(Cl)c1C`, the “activity change, negative = inhibition” value was -20.3%.

Turning to `O=C1C2C3C=CC(C3)C2C(=O)N1c1cccc(N2C(=O)C3C4C=CC(C4)C3C2=O)n1` (stereo not drawn), the “activity change, negative = inhibition” value was 100%.

Consider `COc1cccc(-c2csc(N3CCN(C(=O)NC45CC6CC(CC(C6)C4)C5)CC3)n2)c1`, for which the “activity change, negative = inhibition” value is -5.28%.

Regarding `COc1cc(C(=S)N2CCCC2)ccc1OC(=O)c1ccc(Cl)cc1[N+](=O)[O-]`, the “activity change, negative = inhibition” value is -29.2%.

For `CC(C(=O)NCc1ccccc1)N(Cc1ccccc1Cl)C(=O)c1snc(C(N)=O)c1N` (stereo not drawn), the “activity change, negative = inhibition” value was 30.8%.
